Data from PubChem BioAssay (Tox21).
Active and inactive are the calls of the source. Calls follow the shape of the dose curve; as a rule, active = well fitted curve in the direction sought with a large enough effect in the repeat runs; inconclusive = weak or mixed curves; inactive = flat fitted curve, though single readings scatter.

assay: qHTS assay to test for compound auto fluorescence at 590 nm (red) in HepG2 cells (AID 720674); details: HepG2 autofluorescence, red 540/590 nm, 1 h; series mostly up to 91.3 µM; fluorescence, relative to Rose Bengal: at the top concentration
From the text: U.S. Tox21 Program National Center for Advancing Translational Sciences [NCATS] NIH Chemical Genomics Center [NCGC] U.S. Environmental Protection Agency [EPA] National Institutes of Environmental Health Sciences [NIEHS] National Toxicology Program [NTP] U.S. Food and Drug Administration [FDA] Tox21 Assay Overview: Compound auto fluorescence often interferes with screening of the compound library against various biological targets and signaling pathways. Some of these compounds may have fluorophoric properties. Such properties may interfere with the assay outputs resulting in false positives and/or negatives. To decrease such complications and ensure the compound activities are relevant in terms of biological response, the Tox21 10K compound library was screened for auto fluorescence. From the fluorophores used as reporter signals in our screening assays, the auto fluorescence equivalencies of compounds against three fluorophores have been evaluated: Triamterene, Fluorescein and Rose Bengal sodium for blue, green and red fluorescence, respectively. The fluorescence intensities were measured using Excitation/Emission wavelengths at 405/460nm, 485/535nm and 540/590nm for blue, green and red labels, respectively. This assay includes the red fluorescence data.
Tox21 Assay Protocol Summary: 2,000 HepG2 cells in 5 uL of culture medium (MEM containing 10% FBS) per well were dispensed into black wall/clear bottom 1536-well plates using a Multidrop Combi Dispenser (ThermoFisher Scientific, Waltham, MA). The assay plates were incubated overnight at 37 C to allow cell attachment to the well bottom, followed by the transfer of 23 nL compound or DMSO vehicle by a pintool work station (Kalypsys , San Diego, CA). After the assay plates were incubated for 1 hr at 37 C and 5% CO2, fluorescence intensities in the assay plates were measured by an Envision (PerkinElmer, Shelton, CT) plate reader using three labels for measuring blue, green and red fluorescence at […] 460, 535 and 590 nm respectively.
% is scaled to controls: 0 for no effect and ±100 for the full control effect.

| SMILES | fluorescence, relative to Rose Bengal | outcome |
| --- | --- | --- |
| ClCc1ccc(Cl)cc1Cl | 0.0304% (inactive) |  |
| CC1(C)CC/C(=C/c2ccc(Cl)cc2)C1(O)Cn1cncn1 (stereo not given) | -0.714% (inactive) |  |
| CCCOCC(=Nc1ccc(Cl)cc1C(F)(F)F)n1ccnc1 | -0.0725% (inactive) |  |
| CC1(c2ccc(Oc3ccccc3)cc2)OC(=O)N(Nc2ccccc2)C1=O (stereo not given) | 0.181% (inactive) |  |
| COC12CC[C@@]3(C[C@@H]1C(C)(O)C(C)(C)C)[C@H]1Cc4ccc(O)c5c4[C@@]3(CCN1CC1CC1)[C@H]2O5 (stereo not given in full) | 0.235% (inactive) |  |
| Oc1ccc2ccc3cccc4ccc1c2c34 | 0.322% (inactive) |  |
| Nc1ccccc1C(=O)Oc1ccc2ccccc2c1 | -0.0841% (inactive) |  |
| N#C/C=C/C#N | -0.205% [at 95.7 µM] (inactive) |  |
| CC(C)(C)c1cc([N+](=O)[O-])cc(C(C)(C)C)c1O | -0.0488% (inactive) |  |
| C1CCC2CCCCC2C1 (stereo not given) | -0.0249% [at 95.7 µM] (inactive) |  |
| CCN(CC)C(=S)[S-].CCN(CC)C(=S)[S-].[Zn+2] | -0.0709% (inactive) |  |
| CC(=O)[O-].CC(=O)[O-].O.O.[Cd+2] | -0.0648% (inactive) |  |
| COc1ccc(/C(=C/C(=O)N2CCOCC2)c2ccc(Cl)cc2)cc1OC | 0.63% (inactive) |  |
| CC(=O)/C=C/c1ccc2c(c1)OCO2 | -0.0325% (inactive) |  |
| C[C@]12CC[C@@H]3c4ccc(OC(=O)N(CCCl)CCCl)cc4CC[C@H]3[C@@H]1CC[C@@H]2O | -0.351% [at 46 µM] (inactive) |  |
| Cc1cc(C)c(C2=C(OC(=O)CC(C)(C)C)C3(CCCC3)OC2=O)c(C)c1 | 0.115% [at 95.7 µM] (inactive) |  |
| CC(C)CC(C)Nc1ccc(Nc2ccccc2)cc1 (stereo not given) | 0.203% (inactive) |  |
| Cc1ccc(OP(=O)(Oc2ccccc2)Oc2ccccc2)cc1 | 0.245% [at 95.7 µM] (inactive) |  |
| S=C(SSC(=S)N1CCCCC1)N1CCCCC1 | 0.191% [at 46 µM] (inactive) |  |
| ClC1=C(Cl)C2(Cl)C3C(Cl)C(Cl)CC3C1(Cl)C2(Cl)Cl (stereo not given) |  | inactive |

| SMILES | fluorescence, relative to Rose Bengal | outcome |
| --- | --- | --- |
| Clc1ccc(CSC(Cn2ccnc2)c2ccc(Cl)cc2Cl)cc1 (stereo not given) | -0.0239% [at 18.6 µM] (inactive) |  |
| Clc1ccc(C(c2ccc(Cl)cc2)C(Cl)(Cl)Cl)cc1 |  | inactive |
| C[C@@H]1O[C@@H](O[C@@H]2C=C3CC[C@@H]4[C@H](CC[C@]5(C)[C@@H](c6ccc(=O)oc6)CC[C@]45O)[C@@]3(C)CC2)[C@H](O)[C@H](O)[C@H]1O | 0.222% [at 18.6 µM] (inactive) |  |
| CC(C)(O)c1cnn2c(-c3ccc(F)c(-c4c(F)cccc4C#N)c3)cnc2n1 | -0.109% (inactive) |  |
| BrCBr | -0.0015% [at 95.7 µM] (inactive) |  |
| C[C@H]1CC[C@@H]2[C@@H](C)[C@H]3[C@H](C[C@H]4[C@@H]5CC=C6CC(O[C@@H]7O[C@H](CO)[C@H](O)[C@H](O[C@@H]8O[C@H](CO)[C@@H](O)[C@H](O)[C@H]8O)[C@H]7O[C@H]7O[C@@H](C)[C@H](O)[C@@H](O)[C@H]7O)CC[C@]6(C)[C@H]5CC[C@]34C)N2C1 (stereo not given in full) |  | inactive |
| CN(C)C(=S)[S-].CN(C)C(=S)[S-].[Cu+2] | 0.166% [at 18.6 µM] (inactive) |  |
| CC1CCC(C(C)C)C(OC(=O)c2ccccc2N)C1 (stereo not given) |  | inactive |
| O=[N+]([O-])c1cc([N+](=O)[O-])c2ccccc2c1 | -0.295% (inactive) |  |
| CC(C)OC(=S)S | 0.115% (inactive) |  |
| CCCCN(CCCC)C(=S)[S-].CCCCN(CCCC)C(=S)[S-].[Zn+2] |  | inactive |
| CCOP(=S)(OCC)OC(Cl)C(Cl)(Cl)Cl (stereo not given) | -0.0877% (inactive) |  |
| O=[N+]([O-])c1ccc(Oc2ccc(C(F)(F)F)cc2[N+](=O)[O-])cc1 | -0.0355% (inactive) |  |
| O=c1ssc(Cl)c1Cl | 0.0214% (inactive) |  |
| CC(C)OS(C)(=O)=O | 0.0122% (inactive) |  |
| O=c1[nH]c2ccccc2n1C1CCN(CCCC(c2ccc(F)cc2)c2ccc(F)cc2)CC1 |  | inactive |
| CC[C@H](C)[C@H]1O[C@]2(C=C[C@@H]1C)C[C@@H]1C[C@@H](C/C=C(\C)[C@@H](O[C@H]3C[C@H](OC)[C@@H](O[C@H]4C[C@H](OC)[C@@H](O)[C@H](C)O4)[C@H](C)O3)[C@@H](C)/C=C/C=C3\CO[C@@H]4[C@H](O)C(C)=C[C@@H](C(=O)O1)[C@]34O)O2 |  | inactive |
| CCC(C)c1cc([N+](=O)[O-])cc([N+](=O)[O-])c1OC(=O)C=C(C)C (stereo not given) | 0.0161% (inactive) |  |
| c1ccc(OCC2CO2)cc1 (stereo not given) | 0.106% (inactive) |  |
| N#CSCSC#N |  | inactive |
